# HDAC3 inhib = inhibitors of human histone deacetylase 3. inhibition, % at 8.3 µM. 320,000 compounds, 0.15% hits. recombinant HDAC3, fluorogenic peptide/trypsin coupled, fluorescence; in the data active = inhibition above about 26%, passing the limit was not always enough
# Target sequence (O15379 whole entry, looked up): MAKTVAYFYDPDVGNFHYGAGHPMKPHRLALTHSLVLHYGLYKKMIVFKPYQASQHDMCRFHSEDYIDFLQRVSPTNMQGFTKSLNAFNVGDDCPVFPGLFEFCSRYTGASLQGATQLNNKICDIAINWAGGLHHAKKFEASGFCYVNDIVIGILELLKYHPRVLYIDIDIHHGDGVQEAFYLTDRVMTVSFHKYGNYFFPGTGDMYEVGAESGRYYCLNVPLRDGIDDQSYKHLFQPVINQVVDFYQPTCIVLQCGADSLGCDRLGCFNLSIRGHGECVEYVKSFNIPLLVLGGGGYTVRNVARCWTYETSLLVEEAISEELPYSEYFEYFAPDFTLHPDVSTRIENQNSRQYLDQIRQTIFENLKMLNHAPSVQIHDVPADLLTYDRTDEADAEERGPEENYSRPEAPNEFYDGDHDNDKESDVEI
# CR mimetic SO = lowers age-related superoxide in aged yeast cells. S. cerevisiae aged cells, superoxide DHE fluorescence; hits give low values. superoxide response (% of plate mean), % at 10 µM. 330,000 compounds, 0.18% hits. AID 2690;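 active = superoxide response under a set limit, about three screen SD below normal, cut at about 65% in these data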;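 also: yeast aged for seven days with compound at 30 °C before DHE staining; 100% = average MFI of all compound-treated wells on the plate with controls excluded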
# HIF activator = HIF pathway transcriptional activation | U2OS HRE-luciferase reporter, luminescence; normalized: DMSO 0%, desferrioxamine 100% | activation, % at 7.5 µM (by protocol) | 300,000 compounds, 0.32% hits | AID 1910;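 active = mean activation of at least 10% of the iron chelator positive control signal, with at least half of replicates also reaching 10%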
# LANA-H2A inh = blocks KSHV LANA binding to histone H2A/H2B; AID 2629; 320,000 compounds, 0.6% hits; cell-free LANA-H2A/H2B peptide, fluorescence polarization; inhibition, % (test concentration not listed); Q9QR71; in the data active = inhibition mostly above about 10%, no sharp cut-off; inactive = mostly below about 6.7%
# Numbers without * were called inactive; nt = no result given; + = active, no number. Only some compounds are listed: those with a hit (about 1.2% of all), similar ones and a draw of the others.
SMILES,HDAC3 inhib,CR mimetic SO,HIF activator,LANA-H2A inh
CNNC(=O)C(C)NC(=O)c1ccc(Br)cc1 (stereo unspecified),-10,95,38*,-6
COc1ccccc1C(=O)NCC(c1ccco1)N1CCc2ccccc21 (stereo unspecified),-3,108,-44,5
Cc1ccc(C2=C(O)c3ccccc3C(=O)C2=O)cc1,1,132,0,0
CNc1nc(-c2ccccc2)[n+](-c2ccc(C)cc2)s1,42*,106,4,1
Oc1c(CN2CCN(c3ccccc3)CC2)cc(Br)c2cccnc12,2,85,39*,3
COCCNC(=S)N1CCN(c2nc(-c3ccc(Cl)cc3)cs2)CC1,-4,106,-1,-3
CC(NC(=O)c1cccc(S(=O)(=O)N2CCc3ccccc32)c1)c1ccco1 (stereo unspecified),8,102,nt,135*
O=Cc1c(OCc2ccccc2)ccc2ccccc12,5,98,1,-1
O=c1c2ccccc2nc(N2CCN(c3ccccc3)CC2)n1Cc1ccccc1,0,96,0,-2
CC(NCC(=O)NCCc1ccc(S(N)(=O)=O)cc1)c1ccc(F)cc1 (stereo unspecified),-3,102,0,-8
O=S(=O)(c1ccc(=S)[nH]c1)N1CCCCCC1,3,105,nt,38*
Cc1cc(C)cc(NC(=O)COC(=O)c2ccc3c(c2)OCCO3)c1,4,105,nt,12*
COC(=O)c1c(NC(=O)Cc2ccc(OC)c(S(=O)(=O)N3CCOCC3)c2)sc(C)c1C,0,112,0,0
CCc1ccc(C(C)NC(=O)c2ccncc2)cc1 (stereo unspecified),0,93,-3,23*
CC(/C=C\C=C\c1ccccc1)=N\NC(=O)c1cncc(Br)c1,-2,82,0,77*
O=C(CNC(=O)C(c1ccccc1)c1ccccc1)N/N=C\c1cccc(O)c1,-9,116,0,94*
COc1ccc(Cn2c(CCC(=O)NCCC(C)C)nc3ncccc3c2=O)cc1,-6,93,-1,-7
O=C(CSc1nc2c(c(=O)[nH]1)CCC2)Nc1ccc(F)cc1,-6,101,0,0
Cc1ccc(-n2nc(C)c3c(C)cc(=O)[nH]c32)cc1,-4,94,0,11
O=C(N/C(=C/c1cccnc1)C(=O)N1CCOCC1)c1ccccc1Br,4,100,0,-2
CCCCn1c(N)c(N(C)C(=O)c2ccc(Br)o2)c(=O)[nH]c1=O,-1,113,nt,3
CC(=O)c1ccc(S(=O)(=O)N2CCNC(=O)C2)cc1,-1,100,nt,3
O=C(CNC(=O)c1ccccc1Br)N/N=C/c1cc(Br)ccc1O,-1,97,21*,-2
CCCn1c(SCC(=O)N2CCc3ccccc3C2)nc2c1c(=O)n(C)c(=O)n2C,11,97,735*,0
CCOC(=O)c1cc(-c2ccccc2)sc1NC(=O)CSc1nnc(N)s1,4,99,0,+
SMILES,HDAC3 inhib,CR mimetic SO,HIF activator,LANA-H2A inh
Cc1cc2c(cc1S(=O)(=O)Nc1cccc(F)c1)n(C)c(=O)c(=O)n2C,-6,96,0,-3
CCC(=O)O[C@]1(C(=O)CCl)[C@@H](C)C[C@H]2[C@@H]3CCC4=CC(=O)C=C[C@]4(C)[C@@]3(F)[C@@H](O)C[C@@]21C,6,99,-1,2
CCOC(=O)[C@H]1[C@H]2COc3ccc(Cl)cc3[C@@H]2N2C(=O)c3cc(Br)ccc3NC(=O)[C@@]12C,3,nt,nt,17*
Cc1ccc(-c2nc(N)c3c(-c4ccc(C)cc4)nn(C(C)(C)C)c3n2)cc1,-6,110,0,2
COCc1c(C(=O)N/N=C/c2c[nH]c3ccccc23)nnn1-c1nonc1N,5,100,0,9
Cc1ccc(N(CC(=O)Nc2cc(Cl)ccc2Oc2ccccc2)S(C)(=O)=O)cc1C,27*,99,-1,-4
CCOC(=O)Cc1nn(CC)c(=O)c2ccccc12,-3,88,90*,-1
O=C(c1ccc2ccccc2n1)N1CCN(c2ccccc2)CC1,-2,94,0,1
c1ccc2c(c1)OCC(c1nnc3n1-c1ccccc1SC3)O2 (stereo unspecified),2,117,0,17*
CCCC(=O)NC(c1ccccc1)c1ccc2cccnc2c1O (stereo unspecified),8,105,51*,1
COc1cccc(C(=O)Nc2cccc(NC(C)=O)c2)c1,3,124,1,-1
C=CCNC(=S)NNC(=O)c1ccc(OCC(C)C)cc1,0,111,1,19*
COC(=O)C1C(=O)N2CCCSC2=C(C#N)C1c1cccs1 (stereo unspecified),8,101,35*,-1
COc1ccc(OC)c(NC(=O)c2cc(-c3cc(Cl)ccc3O)n[nH]2)c1,4,103,-1,-2
CCC1CCCCN1C(=O)COc1ccc2c3c(c(=O)oc2c1)CCC3 (stereo unspecified),-9,117,nt,32*
O=C(CN1CCN(S(=O)(=O)c2ccc(Cl)cc2)CC1)NCC1(N2CCOCC2)CCCCC1,-2,97,nt,1
O=C(O)CCNS(=O)(=O)c1ccc2c(c1)OCCCO2,2,94,0,13*
Cc1nnsc1C(=O)N/N=C/c1ccccc1,1,88,0,1
CCOC(=O)C1=C(C)Nc2ccccc2N=C1NC(=O)c1ccc(Cl)c(S(=O)(=O)N2CCCC2)c1,-9,91,0,-4
COc1ccc(/C=C2\C(=O)NCC(=O)N2Cc2ccccc2)cc1,6,105,3,2
COc1ccc(C2(C(=O)NCc3ccco3)CCCC2)cc1OC,5,101,0,1
Cc1ccc(C(c2nnnn2CC2CCCO2)N2CCN(c3cccc(C)c3C)CC2)cc1 (stereo unspecified),10,100,-1,10
O=C(c1cccc(C(F)(F)F)c1)c1c[nH]c(C(=O)NCC2CCCO2)c1 (stereo unspecified),7,109,-1,+
COc1ccccc1CNC(=O)c1cc(C)nn1-c1ccccc1,2,44*,0,-2
O=C(/C=C/c1ccccc1)N/C(=C/c1ccccc1)C(=O)N1CCCCC1,5,90,-1,-1
O=C(CCNC(=O)N1CC(=O)Nc2ccccc21)Nc1cccc(Cl)c1,1,94,0,15*
